# Compound activity deposited in PubChem by National Center for Advancing Translational Sciences (NCATS).
# Shown are actives, neighbours in structure and some others; about 11% of the full set was active somewhere.
# Sm TGR block: qHTS Assay for the Inhibitors of Schistosoma Mansoni Peroxiredoxins. Schistosoma mansoni thioredoxin glutathione reductase (TGR), Q962Y6. purified TGR, DTNB reduction, TNB absorbance 405 nm. Potency, µM (titrated, usually from 114 µM), for the others: at the highest dose activity change, negative = inhibition, usual class: inhibitors. 360,000 compounds, 3% hits. AID 485364, 2010; note: % is set by controls: 0 for no effect and ±100 for the full control effect; nearly all actives have a fitted effect of over 60% in size
#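 TGR 20 nM + NADPH 100 uM (dispensed conc.), cpd preinc 15 min RT; start with NADPH (500 uM addition) then DTNB (15 mM addition). Kinetic TNB absorbance, 405 nm filter. Four-parameter Hill fit across titration.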
# NS1 function inh: qHTS Assay for Inhibitors of Influenza NS1 Protein Function. Potency, µM (top dose mostly 46.1 µM), for the others: at the top dose activity, positive = more growth. 270,000 compounds, 0.4% hits; calls by dose curve; note: actives are rising curves; nearly all actives have a fitted effect of over 50% in size
#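 A cell-based growth assay was used: compounds that relieve NS1-induced slow growth of budding yeast raise OD600. Assay medium was yeast nitrogen base with ammonium sulphate and -URA supplement, pH 6.0, with 2% galactose.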
# Pf growth 48h: Primary qHTS for delayed death inhibitors of the malarial parasite plastid, 48 hour incubation; Potency, µM (series often up to 28.7 µM), without a hit: at the top dose activity change, negative = inhibition, usual class: inhibitors; P. falciparum luciferase growth in erythrocytes, 48 h; 310,000 compounds, 5.9% hits; note: % is set by controls: 0 for no effect and ±100 for the full control effect
#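 Read-out is firefly luciferase luminescence from an integrated reporter in P. falciparum, so falling signal marks reduced parasite growth. Infected erythrocytes were at 2% hematocrit and 0.1% parasitemia (final) in Albumax-supplemented RPMI 1640.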
# AMA1-RON2 inh: qHTS for Inhibitors of AMA1-RON; Towards Development of Antimalarial Drug Lead: Primary Screen; AlphaScreen AMA1-biotinylated RON2 peptide binding; Potency, µM (doses to about 58.2 µM), for inactives: at the highest dose activity change, negative = inhibition, actives largely listed as inhibitors; 360,000 compounds, 0.2% hits;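 note: 0% = vehicle wells and -100% = peptide control; nearly all actives have a fitted effect of over 45% in size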
#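 AMA1 (3D7) with his tag at 25 nM final met compounds first, then biotinylated RON2 peptide at 25 nM; detection used donor plus acceptor beads, 10 µg/mL apiece, read by AlphaScreen after 30 min at room temperature.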
# Pf growth 96h: Primary qHTS for delayed death inhibitors of the malarial parasite plastid, 96 hour incubation; P. falciparum luciferase reporter growth, 96 h; AID 504834, 2011; 320,000 compounds, 6.9% hits; Potency, µM (series often up to 28.7 µM), for the others: at the highest dose activity change, negative = inhibition, usual class: inhibitors; note: % is set by controls: 0 for no effect and ±100 for the full control effect
#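 Infected RBCs, 2% Hct / 0.05% parasitemia final; luciferase-reporter P. falciparum; cpd 96 h, 37 C, 5% CO2; luciferase detection reagent; luminescence.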
# * = called active by the depositor; ? = inconclusive; · = no result shown; [ ] = remark or other dose. Unless noted, calls come from the whole dose curve; as a rule, active = well fitted curve in the direction sought with a large enough effect; inconclusive = small, poorly fitted or top-dose-only effect, or another doubt; inactive = no such curve, though single readings can be large; an effect the other way counts as inactive or inconclusive. Potency is the fitted concentration of half-maximal effect.
SMILES,Sm TGR block,NS1 function inh,Pf growth 48h,AMA1-RON2 inh,Pf growth 96h
CCOC(=O)c1c(-c2ccc(C)o2)csc1NC(=O)CSc1nncs1,4.5µM*,-51%,10µM*,-10%,31%
COc1ccc(N2C(=O)C3CCCN3C2=S)cc1 (stereo not given),7%,-7%,-5%,?,?
Cc1ccc(N(Cc2cc3ccccc3[nH]c2=O)C(=O)c2ccco2)c(C)c1,-15%,4%,?,-9%,·
CC(C)(C)c1ccc(-n2ncc3c2CCCC3NC(=O)CN2CCCC2=O)cc1 (stereo not given),1%,-8%,18%,16%,13µM*
CN1CCN(c2ccc(-c3cc(O)c4ncccc4c3)cc2)CC1,-4%,·,2.6µM*,·,2.6µM*
COc1cccc(-n2c(SCc3ccccn3)nc3c(c2=O)SCC3)c1,-1%,·,-16%,-12%,-15%
CCc1ccccc1NC(=O)C1C2C=CC(O2)C1C(=O)O (stereo not given),18µM*,23%,3%,-9%,?
O=C(COc1ccccc1Br)Nc1ccc(S(=O)(=O)N2CCCC2)cc1,-4%,·,5.9µM*,-10%,?
COc1ccc(C(=O)NCCc2c[nH]c3ccccc23)cc1[N+](=O)[O-],-3%,-3%,0%,-15%,13µM*
Cc1ccc(C)c(NC(=O)C(OC(=O)c2ccc(NC(=O)CC#N)cc2)c2ccccc2)c1 (stereo not given),-4%,·,10µM*,-12%,?
O=C(COc1coc(CN2CCc3ccccc3C2)cc1=O)Nc1cccc(Cl)c1,-2%,·,2%,-6%,?
CCOc1ccccc1CNC(=O)c1cnc2sc(N3CCCCCC3)nn2c1=O,-16%,·,·,·,·
CCC(C)(C)NC(=O)CSc1nc(Cc2ccccc2)nc2ccccc12,13%,7%,?,-2%,?
CC(OC(=O)c1ccc(S(=O)(=O)N(C)c2ccccc2)cc1)C(=O)NCCC1=CCCCC1 (stereo not given),-8%,16%,1%,-3%[11.6 µM],-8%
CCOC(=O)[C@H]1[C@H]2COc3cc(OC)ccc3[C@@H]2N2C(=O)c3ccc(F)cc3NC(=O)[C@@]12C,7%,·,?,-8%,?
O=C1c2cc([N+](=O)[O-])ccc2-c2ccc3c4ccc5c6c(ccc(c7ccc1c2c73)c64)C(=O)c1cc([N+](=O)[O-])ccc1-5,·,3%,·,·,·
COc1ccc(OC)c(NC(=O)c2c(NCc3cccs3)sc3c2CCCCC3)c1,40µM*,·,·,·,·
COc1cc(/C=C/C(=O)NCc2cccnc2)cc(OC)c1OC,-17%,6%,?,-11%,-5%
Cc1ccc(-c2cc(C(=O)N3CCCC(C(F)(F)F)C3)c3ccccc3n2)o1 (stereo not given),28µM*,·,?,6%,?
CC1CCC(NC(=O)C2CCC(CNS(=O)(=O)c3ccccc3)CC2)CC1 (stereo not given),-6%,3%,-6%,-6%,20%
Cc1nn(Cc2ccccc2)c(C)c1C=C1C(=O)NC(=O)NC1=O,-1%,13%,0%,-21%,8.3µM*
Cc1c(Cl)cnc(NC(=O)COC(=O)C(NC(=O)c2ccco2)C(C)C)c1Cl (stereo not given),35µM*,-8%,5%,25%,?
COC(=O)C1=CN(Cc2ccc(C)cc2)C=C(C(=O)OC)C1c1cc(OC)c(OC)c(OC)c1,2%,25%,1.5µM*,46%,?
Cc1ccc(C(=O)Cn2nnc3ccccc32)cc1,5%,2%,137%,4%,12µM*
Cc1ccc(S(=O)(=O)N2CCN(C(=O)c3ccc4ccccc4n3)CC2)c(C)c1,-5%,·,57%,1%,-15%
SMILES,Sm TGR block,NS1 function inh,Pf growth 48h,AMA1-RON2 inh,Pf growth 96h
COc1cccc(/C=N/NC(=O)c2c(C)nc3ccc(Cl)cn23)c1O,-21%,-26%,9.3µM*,-12%,2%
COc1cc(NC(=O)c2nn(C)c3c2COc2ccccc2-3)cc(OC)c1OC,32µM*,·,·,·,·
COc1ccc(C(C(=O)NC(C)(C)C)n2c(=O)c(-c3cc4ccccc4[nH]3)nc3ccccc32)cc1 (stereo not given),·,·,·,82%,·
Cc1ccc2c(C(=O)CN3CCN(c4ccccc4)CC3)c(C)[nH]c2c1,-13%,-3%,-4%,0%,5%
Cc1ccc(-n2cc(CNCCn3nc(C)cc3C)c(-c3ccc(F)cc3)n2)cc1,-3%,4%,?,-5%,-6%
Cc1ccc(C)c(NC(=O)CCN2CCc3ccccc3C2)c1,·,4%,13µM*,-9%,0%
CN(Cc1cc(Br)cc(Br)c1N)C1CCCCC1,·,·,?,·,19µM*
CC(C)C(NS(=O)(=O)c1cccc2nsnc12)C(=O)NC1CCCCC1 (stereo not given),-1%,11%,15%,24%,10µM*
O=C(O)C1=C(C2CCCCC2)C(=O)c2ccccc21,·,·,·,2%,·
COc1ccccc1NC(=O)COc1coc(CN2CCN(c3ccccc3)CC2)cc1=O,-13%,·,13µM*,0%,?
CCC1(c2ccccc2)NC(=O)N(CC(=O)Nc2cc(Cl)ccc2N2CCN(C)CC2)C1=O (stereo not given),-13%,·,12µM*,104%,?
COc1ccc(CCNC(=O)C(=O)NCCC2CCCCN2S(=O)(=O)c2ccccc2)cc1 (stereo not given),2%,·,15µM*,-7%,0%
O=C(Nc1cccc(Cl)c1Cl)C1CCN(C(=O)c2cccs2)CC1,-8%,4%,9%,5%,21%
CCc1ccc(NC(=O)c2nc3nc(C)cc(C(F)F)n3n2)cc1,3%,·,·,·,·
CCOc1ccc(NC(=O)COc2nsnc2N2CCCCC2)cc1,31%,-3%,-5%,-8%,12µM*
CN(C)/C=C/C(=O)/C=C/c1cn(-c2ncc(C(F)(F)F)cc2Cl)c2ccccc12,-17%,1%,13µM*,18%,?
Cc1cccc(NC(=O)Nc2ccccn2)c1C,3%,0%,89%,-14%,79%
Cc1ccc(Nc2nc(N)nc(CN3CCN(C)CC3)n2)cc1,-1%,5%,35%,10%,·
Fc1cccc(-c2cc3nc(-c4ccccc4)cc(N4CCC5(CC4)OCCO5)n3n2)c1,10%,8%,8.3µM*,65%,-17%
O=C(Nc1ccc2c(c1)OCO2)C1(S(=O)(=O)c2ccc(Cl)cc2)CC1,11%,-6%,-1%,28%,1.9µM*
O=C(CCS(=O)(=O)c1ccccc1)N(CCCN1CCOCC1)c1nc2c(F)cccc2s1,11µM*,·,46%,-21%,78%
CCN(CC)CCCN1C(=O)C(=O)/C(=C(/O)c2ccc3c(c2)CC(C)O3)C1c1ccncc1 (stereo not given),0%,5%,12%,·,?
COc1cccc(C(=O)c2cn(CC(=O)NCc3ccccc3)c3nc(C)ccc3c2=O)c1,2%,·,·,·,·
